# For some of these results: Results with a measured potency or affinity are listed apart.
# Experiments:
# Parameters in all cases: scale not given: direction of the effect not stated beside the values
# [1] = target: Protein translocase subunit SecA (Escherichia coli (strain K12)) (UniProt P10408); experiment: Assay to Identify E. coli SecA ATPase Inhibitors; type: functional; conditions: 30 µM
# [2] = target: T1, Ubiquitin-activating enzyme e1, putative (Leishmania donovani (strain BPK282A1)) (UniProt E9BSI1); experiment: Leishmania donovani Ubiquitin Activating Enzyme (LdE1); type: functional; conditions: 30 µM
# T1 sequence (whole entry): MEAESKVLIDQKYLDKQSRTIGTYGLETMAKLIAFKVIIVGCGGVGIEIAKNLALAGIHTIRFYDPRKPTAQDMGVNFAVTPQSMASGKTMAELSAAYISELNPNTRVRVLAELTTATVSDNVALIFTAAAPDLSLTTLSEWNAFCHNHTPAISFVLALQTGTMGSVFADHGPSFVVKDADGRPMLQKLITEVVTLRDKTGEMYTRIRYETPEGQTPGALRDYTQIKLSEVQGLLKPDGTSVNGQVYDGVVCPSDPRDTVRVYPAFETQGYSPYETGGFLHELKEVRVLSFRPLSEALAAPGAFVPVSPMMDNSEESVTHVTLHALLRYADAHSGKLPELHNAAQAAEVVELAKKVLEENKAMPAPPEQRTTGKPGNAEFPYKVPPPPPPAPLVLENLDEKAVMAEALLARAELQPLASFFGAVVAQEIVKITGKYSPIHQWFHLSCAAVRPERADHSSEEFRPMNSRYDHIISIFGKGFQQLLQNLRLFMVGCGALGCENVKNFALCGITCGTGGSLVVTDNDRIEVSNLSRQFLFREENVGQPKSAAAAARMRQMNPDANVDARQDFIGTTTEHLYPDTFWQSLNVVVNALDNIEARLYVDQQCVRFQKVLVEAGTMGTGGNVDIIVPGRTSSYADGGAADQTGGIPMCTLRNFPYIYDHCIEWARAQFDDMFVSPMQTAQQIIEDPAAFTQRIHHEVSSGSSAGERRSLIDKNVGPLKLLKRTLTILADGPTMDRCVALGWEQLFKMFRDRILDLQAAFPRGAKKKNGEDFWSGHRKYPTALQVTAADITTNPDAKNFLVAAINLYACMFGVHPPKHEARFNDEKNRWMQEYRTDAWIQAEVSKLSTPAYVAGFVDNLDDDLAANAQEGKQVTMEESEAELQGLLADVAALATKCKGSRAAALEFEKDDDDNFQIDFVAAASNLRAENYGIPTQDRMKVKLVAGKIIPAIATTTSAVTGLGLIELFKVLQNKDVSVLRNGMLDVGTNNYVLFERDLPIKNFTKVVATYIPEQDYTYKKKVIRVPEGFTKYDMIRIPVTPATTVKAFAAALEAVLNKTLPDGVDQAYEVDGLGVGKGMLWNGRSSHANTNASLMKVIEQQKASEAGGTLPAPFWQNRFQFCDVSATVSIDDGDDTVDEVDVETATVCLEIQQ
# [3] = target: AMP-activated protein kinase, AMPK (Homo sapiens) (UniProt P54646+O43741+P54619+Q9UGJ0+Q9Y478+Q13131+Q9UGI9); experiment: AMP-dependent Kinase enzyme assay. An in vitro enzyme assay that detects ADP turnover that is directly proportional to AMPK activity. This uses naive AMPK that is activated during the assay with MK-8722; type: functional; conditions: 30 µM
# [4] = target: Sialic acid-binding Ig-like lectin 9 (Homo sapiens) (UniProt Q9Y336); experiment: Hs-Siglec9 ALPHAscreen SOP 20170721; conditions: 10 µM
# Sequence of Sialic acid-binding Ig-like lectin 9 (Homo sapiens) (Q9Y336 whole entry): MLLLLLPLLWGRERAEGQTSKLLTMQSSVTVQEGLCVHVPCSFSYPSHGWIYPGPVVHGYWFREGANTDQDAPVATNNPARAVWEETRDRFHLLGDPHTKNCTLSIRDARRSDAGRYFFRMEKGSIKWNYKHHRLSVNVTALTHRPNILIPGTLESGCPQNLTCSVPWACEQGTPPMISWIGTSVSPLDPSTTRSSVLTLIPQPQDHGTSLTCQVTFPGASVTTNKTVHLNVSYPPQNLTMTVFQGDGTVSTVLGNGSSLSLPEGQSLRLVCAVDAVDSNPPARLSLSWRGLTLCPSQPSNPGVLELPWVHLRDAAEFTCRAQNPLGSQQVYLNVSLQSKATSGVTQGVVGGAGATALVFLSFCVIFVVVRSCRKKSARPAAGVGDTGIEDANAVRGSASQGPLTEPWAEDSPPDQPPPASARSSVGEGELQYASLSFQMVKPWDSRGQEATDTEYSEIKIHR
# Trypanosoma cruzi = experiment: Trypanosoma cruzi phosphomannomutase and mannose-1-phosphate guanylyltransferase assay; type: functional; conditions: 10 µM
# [5] = target: T2, Arginase-2, mitochondrial (Homo sapiens) (UniProt P78540); experiment: in vitro enzyme assay to detect the production of urea directly proportional to the activity of Arginase II; type: functional; conditions: 33.3 µM; further: in the data most compounds retested in dose-response had high values
# T2 sequence (whole entry): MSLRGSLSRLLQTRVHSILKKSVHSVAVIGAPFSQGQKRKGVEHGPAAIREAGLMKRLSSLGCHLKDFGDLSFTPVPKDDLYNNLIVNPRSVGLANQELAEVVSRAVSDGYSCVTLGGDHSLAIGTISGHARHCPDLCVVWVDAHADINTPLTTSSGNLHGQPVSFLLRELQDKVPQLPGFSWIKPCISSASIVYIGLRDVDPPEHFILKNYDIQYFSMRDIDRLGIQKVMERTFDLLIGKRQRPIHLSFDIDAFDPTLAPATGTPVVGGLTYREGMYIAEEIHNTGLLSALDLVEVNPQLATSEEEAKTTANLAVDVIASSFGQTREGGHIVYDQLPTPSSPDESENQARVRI
# [6] = target: T3, Proteasome subunit beta (Trypanosoma cruzi) (UniProt O96673); experiment: Trypanosoma cruzi proteasome chymotrypsin-like activity (TcProtChymo) assay.; further: in the data most compounds retested in dose-response had high values; type: functional; conditions: 9.37 µM
# T3 sequence (whole entry): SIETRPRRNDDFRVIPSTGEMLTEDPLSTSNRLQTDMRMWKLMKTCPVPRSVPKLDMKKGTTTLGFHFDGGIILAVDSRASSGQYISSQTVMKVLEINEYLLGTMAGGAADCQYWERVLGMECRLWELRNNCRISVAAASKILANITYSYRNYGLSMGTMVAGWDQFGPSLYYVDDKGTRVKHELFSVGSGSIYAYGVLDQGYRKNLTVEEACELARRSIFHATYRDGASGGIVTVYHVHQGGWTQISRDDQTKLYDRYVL
# Homo sapiens = organism: Homo sapiens; experiment: To identify inhibition of the IFN signalling (Jak-Stat) pathway via expression of an eGFP reporter gene under the control of an IFN-stimulated response element (ISRE) containing MxA promoter.; type: functional; conditions: 30 µM
# [7] = target: T4, Tyrosyl-tRNA synthetase, putative (Trypanosoma cruzi (strain CL Brener)) (UniProt Q4DSP6); experiment: Trypanosoma cruzi tyrosyl tRNA synthetase (TcYRS) _High Tyrosine SOP; type: functional; conditions: 30 µM; further: in the data most compounds retested in dose-response had high values
# T4 sequence (whole entry): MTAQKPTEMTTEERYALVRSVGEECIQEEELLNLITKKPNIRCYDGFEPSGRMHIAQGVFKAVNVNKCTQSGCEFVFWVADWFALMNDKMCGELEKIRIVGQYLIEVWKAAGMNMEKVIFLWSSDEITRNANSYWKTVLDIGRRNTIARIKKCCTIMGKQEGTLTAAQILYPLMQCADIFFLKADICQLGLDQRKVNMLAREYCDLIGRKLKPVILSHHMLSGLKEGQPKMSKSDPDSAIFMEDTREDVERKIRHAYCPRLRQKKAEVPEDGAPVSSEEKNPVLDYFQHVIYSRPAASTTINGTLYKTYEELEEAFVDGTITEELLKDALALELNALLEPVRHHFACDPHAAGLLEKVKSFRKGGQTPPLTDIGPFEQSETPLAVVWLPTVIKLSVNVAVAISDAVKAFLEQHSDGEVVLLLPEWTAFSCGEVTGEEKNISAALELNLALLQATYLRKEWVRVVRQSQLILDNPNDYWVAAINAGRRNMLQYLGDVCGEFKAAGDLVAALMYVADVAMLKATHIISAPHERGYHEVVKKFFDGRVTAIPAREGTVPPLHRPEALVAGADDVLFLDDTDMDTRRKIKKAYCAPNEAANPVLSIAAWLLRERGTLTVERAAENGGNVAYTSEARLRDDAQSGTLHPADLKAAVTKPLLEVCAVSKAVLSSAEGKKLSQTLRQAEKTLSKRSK
# [8] = target: T4, Tyrosyl-tRNA synthetase, putative (Trypanosoma cruzi (strain CL Brener)); experiment: Trypanosoma cruzi tyrosyl tRNA synthetase (TcYRS) SOP; type: functional; conditions: 30 µM
# [9] = target: Chromo domain-containing protein 1 (Saccharomyces cerevisiae (strain ATCC 204508 / S288c) (Baker's yeast)) (UniProt P32657); experiment: ScCHD-1 Enzyme Inhibition Assay; type: functional; conditions: 30 µM; further: in the data most compounds retested in dose-response had high values
# Sequence of Chromo domain-containing protein 1 (Saccharomyces cerevisiae (strain ATCC 204508 / S288c) (Baker's yeast)) (P32657 whole entry, the tested form may be a part): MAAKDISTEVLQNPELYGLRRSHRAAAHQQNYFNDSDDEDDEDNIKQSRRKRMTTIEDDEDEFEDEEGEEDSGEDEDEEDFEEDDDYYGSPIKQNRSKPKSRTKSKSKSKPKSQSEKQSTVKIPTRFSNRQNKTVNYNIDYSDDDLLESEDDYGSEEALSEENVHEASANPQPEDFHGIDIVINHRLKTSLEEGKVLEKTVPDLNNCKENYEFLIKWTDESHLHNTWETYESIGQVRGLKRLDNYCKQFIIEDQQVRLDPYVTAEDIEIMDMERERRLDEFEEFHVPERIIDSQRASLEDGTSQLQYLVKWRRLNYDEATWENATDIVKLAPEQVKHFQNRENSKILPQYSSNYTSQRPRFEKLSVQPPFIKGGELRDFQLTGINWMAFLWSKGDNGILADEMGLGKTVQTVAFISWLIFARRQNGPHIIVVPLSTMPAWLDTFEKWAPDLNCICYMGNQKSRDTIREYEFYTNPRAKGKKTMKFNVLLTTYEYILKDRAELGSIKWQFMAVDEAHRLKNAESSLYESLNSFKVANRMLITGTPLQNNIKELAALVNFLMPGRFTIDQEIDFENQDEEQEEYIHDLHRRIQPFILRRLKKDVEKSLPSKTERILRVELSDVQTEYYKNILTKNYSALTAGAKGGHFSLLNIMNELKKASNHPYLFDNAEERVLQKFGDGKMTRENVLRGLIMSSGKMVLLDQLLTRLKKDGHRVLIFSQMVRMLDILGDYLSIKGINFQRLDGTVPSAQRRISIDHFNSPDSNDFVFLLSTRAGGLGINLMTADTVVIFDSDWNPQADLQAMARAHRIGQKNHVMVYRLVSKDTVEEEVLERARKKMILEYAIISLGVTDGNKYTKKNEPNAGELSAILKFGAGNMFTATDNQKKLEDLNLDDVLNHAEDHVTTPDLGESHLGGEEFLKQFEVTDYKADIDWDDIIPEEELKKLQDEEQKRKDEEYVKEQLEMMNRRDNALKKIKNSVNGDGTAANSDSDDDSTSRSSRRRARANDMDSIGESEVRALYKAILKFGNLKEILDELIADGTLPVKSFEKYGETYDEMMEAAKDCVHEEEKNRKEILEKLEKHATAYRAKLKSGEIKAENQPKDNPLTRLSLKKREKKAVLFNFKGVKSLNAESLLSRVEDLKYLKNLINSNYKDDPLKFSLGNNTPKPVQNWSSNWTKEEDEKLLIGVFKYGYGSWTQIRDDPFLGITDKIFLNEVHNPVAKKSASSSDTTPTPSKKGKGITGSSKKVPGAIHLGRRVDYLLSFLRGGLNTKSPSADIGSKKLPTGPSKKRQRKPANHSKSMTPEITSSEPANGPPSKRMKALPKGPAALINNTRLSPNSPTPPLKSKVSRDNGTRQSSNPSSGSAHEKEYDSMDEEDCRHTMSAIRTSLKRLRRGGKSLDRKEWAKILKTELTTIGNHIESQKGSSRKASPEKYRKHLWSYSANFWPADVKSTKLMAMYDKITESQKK
# Sequence of Protein translocase subunit SecA (Escherichia coli (strain K12)) (P10408 whole entry): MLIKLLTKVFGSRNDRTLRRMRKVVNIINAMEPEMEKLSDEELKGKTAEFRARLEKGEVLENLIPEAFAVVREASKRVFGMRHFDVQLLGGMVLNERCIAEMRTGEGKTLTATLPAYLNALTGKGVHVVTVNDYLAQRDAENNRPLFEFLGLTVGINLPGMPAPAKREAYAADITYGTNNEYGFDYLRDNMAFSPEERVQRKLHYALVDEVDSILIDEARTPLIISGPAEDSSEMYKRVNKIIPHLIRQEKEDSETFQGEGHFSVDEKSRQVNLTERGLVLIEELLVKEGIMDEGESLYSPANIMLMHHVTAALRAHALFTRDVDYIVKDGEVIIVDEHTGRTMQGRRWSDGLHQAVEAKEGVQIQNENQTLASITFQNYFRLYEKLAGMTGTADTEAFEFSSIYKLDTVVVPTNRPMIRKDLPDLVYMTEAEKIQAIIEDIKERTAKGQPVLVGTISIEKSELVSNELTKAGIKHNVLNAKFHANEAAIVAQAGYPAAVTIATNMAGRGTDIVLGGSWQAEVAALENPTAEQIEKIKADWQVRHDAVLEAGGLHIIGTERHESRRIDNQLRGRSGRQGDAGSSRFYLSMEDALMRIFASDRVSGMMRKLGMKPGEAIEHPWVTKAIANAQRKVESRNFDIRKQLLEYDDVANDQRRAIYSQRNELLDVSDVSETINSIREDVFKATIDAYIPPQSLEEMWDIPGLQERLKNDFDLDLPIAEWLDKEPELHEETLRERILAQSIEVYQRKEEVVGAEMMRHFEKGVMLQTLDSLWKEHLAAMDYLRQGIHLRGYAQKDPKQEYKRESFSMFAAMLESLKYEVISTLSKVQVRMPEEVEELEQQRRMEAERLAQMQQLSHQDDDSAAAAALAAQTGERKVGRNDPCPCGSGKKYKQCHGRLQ
SMILES,Percent Effect [1] [%],Percent Effect [2] [%],Percent Effect [3] [%],Percent Effect [4] [%],Percent Effect (Trypanosoma cruzi) [%],Percent Effect [5] [%],Percent Effect [6] [%],Percent Effect (Homo sapiens) [%],Percent Effect [7] [%],Percent Effect [8] [%],Percent Effect [9] [%]
NS(=O)(=O)CCNC(=O)c1nnn(-c2ccccc2)c1C1CC1,0.0352,2.7,0.144,-1.59,-8.4,2.92,12.1,1.92,4.95,6.1,-4.86
CN(C)CCN1CCOCC2(C1)CN(Cc1ccsc1)CCO2 (stereo not given),-4.22,5.33,14.3,0.643,-2.56,4.89,4.67,-0.367,4.25,8.97,-3.51
Cc1ccccc1CSCCn1nc2ccccn2c1=O,-1.42,15.6,7.92,-4.64,-2.06,4,10.9,18.9,4.76,18.8,-32.9
CNS(=O)(=O)c1ccc(C(=O)N2CCCC2c2ccccc2)o1 (stereo not given),-6.62,13.2,2.8,2.47,2.15,-3.6,-2.96,-6.57,6.4,18.5,1
CCNC(=O)N1CCCCC1CCO (stereo not given),1.22,8.11,-0.623,17.1,5.99,6.67,-0.69,-3.81,0.529,7.32,-10.1
Cc1ccc(C(CNCc2ccncc2)N2CCOCC2)s1 (stereo not given),-9.26,-2.7,-3.34,21.5,-2.73,1.67,17.8,18.3,1.98,-1.22,-7.13
CCc1cc(N2CCCNCC2)n2nc(C)c(C)c2n1,-1.91,8,2.19,2.6,-3.41,3.65,16,12.2,1.64,11.1,-6.23
Cc1cnc(CN(C)C2CCN(CC(=O)Nc3c(C)n[nH]c3C)C2)o1 (stereo not given),3.19,20.2,14.2,-1.23,-9.54,6.84,6.63,33.5,5.42,8.86,-4.79
CC(C)Nc1nc2c(cc1C(=O)NCC1CC1)CCNCC2,-1.6,10.7,6.52,7.51,-2.9,-29.2,8.55,-6.96,7.29,5,-10.3
CC(=O)NCCNC(=O)c1cnc(-c2ccccc2)nc1,-2.95,2.7,0.346,11.7,-4.59,4.22,3.35,0.496,6.45,11.1,-5.21
Cc1cc(C(=O)N2CCCC(n3cncn3)C2)c(C)n1C1CC1 (stereo not given),-2.41,-3.8,2.66,1.98,1.54,2.37,-1.54,-3.71,2.08,2.53,11.1
Cc1cc(NC(=O)c2nc(N3CCCC3)ncc2Cl)nc(C(C)C)n1,-0.667,5.41,-5.04,-2.54,-8.79,3.33,17.2,2.69,9.9,8.54,0.666
CCc1nnc2n1CCN(C(=O)c1cc(Br)c[nH]1)C2,-5.48,23.4,-0.82,9.55,8.05,-1.78,13,-20.8,9.71,19.5,-10.3
CNC(=O)Nc1cc(-c2ccccc2C)nn1CCO,-4.2,7.89,-1.72,-9.84,-3.8,-5.92,17.2,-9.47,1.06,0,-7.09
Cc1cc(CN2CC[C@H]3C(=O)N(c4ccccc4)CCO[C@H]3C2)no1,-3.31,21.3,1.48,-6.56,-4.92,-2.1,8.37,19.1,2.13,11.5,-1.25
O=C1CC2(CCN(c3nncs3)C2)CN1c1ccccc1 (stereo not given),-2.98,5.41,-3.44,2.02,-5.66,4.58,12.4,-3.33,4.95,11,0.436
Cc1cn2c(n1)CCC(NC(=O)c1ccc(CS(C)(=O)=O)o1)C2 (stereo not given),-2.09,7.89,0.931,9.84,4.13,0.766,9.52,3.27,3.43,9.76,-9.57
CCc1ccc(C2CCCCCN2Cc2nc(CCOC)no2)o1 (stereo not given),-1.49,2.6,3.4,5.24,3.05,-9.65,16.5,19.7,-14,-18.5,-9.18
O=C(CCC1CCCO1)NCc1ccnc(-n2cccn2)c1 (stereo not given),-7.06,13.2,2.95,-9.63,-7.38,-1.44,5.33,10.6,0.493,11.1,-5.06
CC(=O)Nc1nc(C(=O)N2CCCC(n3ccnc3)C2)cs1 (stereo not given),-2.04,-7.89,-5.64,-2.76,-6.44,3.6,-6.34,-6.45,2.46,1.24,5.04

# — ChEMBL document CHEMBL3988442, “University of Dundee, Small-Polar-MMV Screening Library” (2021)
